Results taken from the supplement of paper PMC7380943.

Columns and labels:
[1] = tested on: CLZ3 (HCA2 human fibroblast dual HR-NHEJ reporter); test: NHEJ repair efficiency (GFP+ cells) relative to control (log10 fold); higher = more non-homologous end joining; conditions: 5 µM; doxycycline 0.5 ug/mL
[2] = tested on: CLZ3 (HCA2 human fibroblast dual HR-NHEJ reporter); test: HR repair efficiency (tdTomato+ cells) relative to control (log10 fold); higher = more homologous recombination; conditions: 5 µM; doxycycline 0.5 ug/mL
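Wherever HR repair efficiency (tdTomato+ cells) relative to control is given: compound given one day before doxycycline, which switches on I-SceI endonuclease expression to create double-strand breaks within the integrated reporter.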
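Wherever NHEJ repair efficiency (GFP+ cells) relative to control is given: compound given one day ahead of doxycycline, which switches on I-SceI endonuclease to cut the chromosomally integrated reporter and create DSBs.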

SMILES | NHEJ repair efficiency (log10) [1] | HR repair efficiency (log10) [2]
O=c1cc(-c2ccc(O)cc2)oc2cc(O[C@@H]3O[C@H](CO)[C@@H](O)[C@H](O)[C@H]3O[C@@H]3OC[C@](O)(CO)[C@H]3O)cc(O)c12 [Apiin] | 0.142 | 0.321
C=C[C@@H]1CNC(=S)O1 [Epigoitrin] | 0.17 | 0.212
CC12CCC(CC1=O)C2(C)C (stereo unspecified) [Camphor] | -0.0599 | -0.0168
COC(=O)C1=CO[C@@H](O[C@@H]2O[C@H](CO)[C@@H](O)[C@H](O)[C@H]2O)[C@@H]2[C@@]3(C)O[C@H]3[C@@H](O)[C@]12O [Sesamoside] | -0.0395 | -0.1
CCCCCCCC/C=C\CCCCCCCC(=O)OCC(COC(=O)CCCCCCC/C=C\CCCCCCCC)OC(=O)CCCCCCC/C=C\CCCCCCCC [Glycerol Trioleate] | -0.000616 | 0.0182
O=c1cc(-c2ccc(O)cc2)oc2c([C@@H]3O[C@H](CO)[C@@H](O)[C@H](O)[C@H]3O)c(O)c([C@@H]3OC[C@H](O)[C@H](O)[C@H]3O)c(O)c12 [Isoschaftoside] | -0.0804 | 0.0575
O=C(/C=C/c1ccc(O)c(O)c1)O[C@@H]1C[C@](O)(C(=O)O)C[C@@H](O)[C@H]1O [Chlorogenic Acid] | 0.0025 | -0.132
CCOC(=O)c1c(C(=O)OCC)c(O)c2ccccc2c1O [Rubidate] | 0.0573 | 0.128
C=C1C[C@]2(O)O[C@@]3(CC2=C(C)C)[C@@H](C)CC[C@@H]13 [Isocurcumenol] | -0.116 | -0.239
O=C1C[C@@H](c2ccc(O[C@@H]3O[C@H](CO)[C@@H](O)[C@H](O)[C@H]3O)cc2)Oc2cc(O)ccc21 [Liquiritin] | -0.084 | -0.0906
COc1cc2ccc(=O)oc2cc1OC [Scoparone] | 0.0322 | 0.0853
O=C(/C=C/c1ccc(O[C@@H]2O[C@H](CO)[C@@H](O)[C@H](O)[C@H]2O)cc1)c1ccc(O)cc1O [Isoliquiritoside] | -0.17 | -0.232
CC(CC(=O)C[C@@H](C)[C@H]1CC(=O)[C@@]2(C)C3=C(C(=O)[C@@H](O)[C@]12C)[C@@]1(C)CC[C@H](O)C(C)(C)[C@@H]1C[C@@H]3O)C(=O)O (stereo partly specified) [Ganoderic Acid G] | 0.055 | 0.106
CC1(C)CC[C@]2(C(=O)O)CCC3=C([C@@H](CCl)C[C@@H]4[C@@]5(C)C[C@H](O)[C@H](O)[C@@](C)(C(=O)O)[C@@H]5CC[C@@]34C)[C@@H]2C1 [Senegenin] | -0.0514 | -0.031
O=C(/C=C/c1ccc(O[C@@H]2O[C@H](CO)[C@@H](O)[C@H](O)[C@H]2O)cc1)c1ccc(O)cc1O [Isoliquiritin] | -0.0606 | -0.0597
C/C1=C/CC[C@H](C)C(=O)C[C@@H](C(C)C)C(=O)C1 [Curdione] | -0.0258 | 0.0177
COc1ccc([C@@H]2OC[C@H]3[C@@H]2CO[C@@H]3c2ccc3c(c2)OCO3)cc1OC [Fargesin] | 0.0593 | 0.116
C[C@@H]1O[C@@H](O[C@H]2[C@H](OC(=O)[C@]34CCC(C)(C)C[C@H]3C3=CC[C@@H]5[C@@]6(C)C[C@H](O)[C@H](O[C@@H]7O[C@H](CO)[C@@H](O)[C@H](O)[C@H]7O)C(CO)(CO)[C@@H]6CC[C@@]5(C)[C@]3(C)C[C@H]4O)OC[C@H](O)[C@@H]2O)[C@H](O)[C@H](O)[C@H]1O[C@@H]1OC[C@@H](O)[C@H](O[C@@H]2OC[C@](O)(CO)[C@H]2O)[C@H]1O [Platycodin D] | -0.142 | -0.287
CCCCCCCCC[C@H](O)CC(=O)CCc1ccc(O)c(OC)c1 [10-Gingerol] | 0.0104 | 0.0717

SMILES | NHEJ repair efficiency (log10) [1] | HR repair efficiency (log10) [2]
COC(=O)c1ccccc1O[C@@H]1O[C@H](CO[C@@H]2OC[C@@H](O)[C@H](O)[C@H]2O)[C@@H](O)[C@H](O)[C@H]1O [Gaultherin] | -0.0565 | -0.122
C=C(C)C(=O)Cc1c(OC)ccc2ccc(=O)oc12 [Murrayone] | 0.0921 | -0.312
O=c1cc(-c2ccc(O)c(-c3c(O)cc(O)c4c(=O)cc(-c5ccc(O)cc5)oc34)c2)oc2cc(O)cc(O)c12 [Amentoflavone] | 0.0928 | 0.0831
COc1cc(C=O)ccc1O [Vanillin] | -0.132 | -0.154
C[C@@H]1O[C@@H](O[C@@H]2[C@H](O)[C@@H](O)[C@H](O[C@H]3CC[C@@]4(C)C(CC[C@]5(C)C4C=C[C@]46OC[C@@]7(CCC(C)(C)CC74)[C@@H](O)C[C@]65C)C3(C)C)O[C@@H]2CO[C@@H]2O[C@H](CO)[C@@H](O)[C@H](O)[C@H]2O)[C@H](O)[C@H](O)[C@H]1O (stereo partly specified) [Saikosaponin c] | -0.0431 | -0.104
O=c1c(O[C@@H]2O[C@H](CO)[C@@H](O)[C@H](O)[C@H]2O)c(-c2ccc(O)cc2)oc2cc(O)cc(O)c12 [Astragalin] | -0.0677 | 0.0112
O=C(O[C@@H]1Cc2c(O)cc(O)cc2O[C@@H]1c1ccc(O)c(O)c1)c1cc(O)c(O)c(O)c1 [Epicatechin Gallate] | -0.236 | -0.0859
COc1cc(C2Oc3ccc(C4Oc5cc(O)cc(O)c5C(=O)C4O)cc3OC2CO)ccc1O (stereo unspecified) [Iso-Silybin] | -0.138 | -0.241
CC12CCC(CC1)C(C)(C)O2 [Eucalyptol] | 0.0692 | 0.0216
O=c1oc2c(O)cc(O)cc2c2oc3cc(O)c(O)cc3c12 [Isodemethylwedelolacton] | -0.0118 | 0.0907
CC(C)(O)[C@@H]1CC[C@](C)([C@H]2[C@@H](O)C[C@@]3(C)[C@@H]4C[C@H](O)[C@H]5C(C)(C)[C@@H](O)CC[C@@]56C[C@@]46CC[C@]23C)O1 [Cycloastragenol] | -0.045 | 0.136
CC(/C=C/C=C(\C)C(=O)O[C@@H]1O[C@H](CO)[C@@H](O)[C@H](O)[C@H]1O)=C\C=C\C=C(C)\C=C\C=C(/C)C(=O)O[C@@H]1O[C@H](CO[C@@H]2O[C@H](CO)[C@@H](O)[C@H](O)[C@H]2O)[C@@H](O)[C@H](O)[C@H]1O [Crocin Ii] | -0.0199 | 0.0485
CC1(C)CC[C@]2(C(=O)O[C@@H]3O[C@H](CO)[C@@H](O)[C@H](O)[C@H]3O)CC[C@]3(C)C(=CC[C@@H]4[C@@]5(C)CC[C@H](O[C@@H]6O[C@H](C(=O)O)[C@@H](O)[C@H](O)[C@H]6O[C@@H]6O[C@H](CO)[C@@H](O)[C@H](O)[C@H]6O)C(C)(C)[C@@H]5CC[C@]43C)[C@@H]2C1 [Chikusetsusaponin V] | 0.0351 | 0.0384
C=C[C@@H]1[C@@H](O[C@@H]2O[C@H](CO)[C@@H](O)[C@H](O)[C@H]2O)OC=C(C(=O)OC)[C@@H]1CCOC(=O)c1cc(O)c(O)c(O)c1 [Cornuside I] | -0.0558 | 0.0608
COc1ccc(-c2oc3c(CC=C(C)C)c(O[C@@H]4O[C@H](CO)[C@@H](O)[C@H](O)[C@H]4O)cc(O)c3c(=O)c2O[C@@H]2O[C@@H](C)[C@H](O)[C@@H](O)[C@H]2O[C@@H]2O[C@@H](C)[C@H](O)[C@@H](O)[C@H]2O)cc1 [Epimedin C] | -0.0776 | -0.0883
CC(C)=CCC[C@](C)(O)[C@H]1CC[C@]2(C)[C@@H]1[C@H](O)C[C@@H]1[C@@]3(C)CC[C@H](O[C@@H]4O[C@H](CO)[C@@H](O)[C@H](O)[C@H]4O[C@@H]4O[C@H](CO)[C@@H](O)[C@H](O)[C@H]4O)C(C)(C)[C@@H]3CC[C@]12C [R-Ginsenoside Rg3] | 0.0761 | -0.0174
O=C(C=Cc1ccc(O)c(O)c1)O[C@@H]1C[C@@](O)(C(=O)O)C[C@@H](O)[C@@H]1O [5-Caffeoylquinic Acid] | -0.0761 | -0.0365
O=C1C[C@@H](c2ccc(O)cc2)Oc2cc(O)cc(O)c21 [Naringenin] | -0.176 | -0.025
CC(C)=C1CC[C@@H](C)CC1=O [Pulegone] | 0.114 | -0.0589
